Sampled rows, rich in hits. Any-hit rate of the full collection: about 3.6%.
FBPA Giardia inh: blocks Giardia fructose-bisphosphate aldolase activity. purified Giardia FBPA. Potency, µM (series often up to 59.6 µM), without a hit: at the top dose activity, negative = inhibition, usual class: inhibitors. hit rate 0.71% among 290,000. AID 2451; note: nearly all actives have a fitted effect of over 55% in size
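Giardia FBPA (40 nM reagent) was preincubated 10 min at RT with compound (up to 57.5 uM final), then substrate plus GAPDH/TPI/NAD/arsenate coupling system with diaphorase/resazurin was added; resorufin fluorescence (525/598 nm) was read after 20 min.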
AmpC detergent: inhibitors of E. coli AmpC beta-lactamase with detergent | AmpC hydrolysis of nitrocefin, absorbance 480 nm, 0.01% Triton | hit rate 0.041% among 370,000 | Potency, µM (series often up to 114 µM), for the others: at the highest dose activity change, negative = inhibition, actives largely listed as inhibitors;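 note: 0% = no-compound wells and -100% = no-enzyme wells; nearly all actives have a fitted effect of over 25% in size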
Target sequence (P00811 whole entry, looked up): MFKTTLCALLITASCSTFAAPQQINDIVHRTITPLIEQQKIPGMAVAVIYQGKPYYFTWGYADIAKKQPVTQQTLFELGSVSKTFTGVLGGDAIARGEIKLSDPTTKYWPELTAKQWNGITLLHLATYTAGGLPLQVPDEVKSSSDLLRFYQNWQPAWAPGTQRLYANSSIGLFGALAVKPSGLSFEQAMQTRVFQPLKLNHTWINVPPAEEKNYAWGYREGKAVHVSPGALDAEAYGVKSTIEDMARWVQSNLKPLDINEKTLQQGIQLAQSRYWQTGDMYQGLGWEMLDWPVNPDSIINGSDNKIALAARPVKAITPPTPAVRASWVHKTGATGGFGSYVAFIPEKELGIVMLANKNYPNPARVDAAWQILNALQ
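AmpC (5.3 nM in the dispensed reagent) in 20 mM phosphate pH 7.0 with 0.01% (detergent screen) or 0.0001% Triton X-100 was preincubated with compounds for 15 min at room temperature. Nitrocefin was then added from an 800 uM solution, and hydrolysis was followed at 480 nm.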
Sm TGR inh: S. mansoni TGR enzyme inhibition; Potency, µM (highest dose often 114 µM), inactives show top-dose activity change, negative = inhibition, hits mostly inhibitors; purified TGR, DTNB reduction, TNB absorbance 405 nm; hit rate 3% among 360,000; note: nearly all actives have a fitted effect of over 60% in size
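TGR 20 nM + NADPH 100 uM (dispensed conc.), cpd preinc 15 min RT; start with NADPH (500 uM addition) then DTNB (15 mM addition). Kinetic TNB absorbance, 405 nm filter. Four-parameter Hill fit across titration.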
AmpC inh no detg: inhibitors of E. coli AmpC beta-lactamase without detergent. AmpC nitrocefin hydrolysis, absorbance 480 nm, 0.0001% Triton. Potency, µM (series often up to 57.1 µM), for inactives: top-dose activity change, negative = inhibition, actives largely listed as inhibitors. hit rate 0.52% among 330,000. AID 485341;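 note: plate controls were no compound for no effect and no enzyme for full effect; nearly all actives have a fitted effect of over 20% in size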
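20 mM phosphate pH 7.0 + 0.01% (detergent screen) or 0.0001% Triton X-100; 5.3 nM AmpC reagent; cpd preinc 15 min RT; nitrocefin (800 uM stock) to start; A480 q20 s × 4 min; Activity was normalised to no-enzyme and no-compound control wells.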
* marks the source's active call; other numbers are inactive results; ? = inconclusive; / = no result shown; ! = not active in a repeat; [ ] = dose if it differs, or a comment. Calls come from the whole dose curve; as a rule, active = well fitted curve in the direction sought with a large enough effect; inconclusive = small, poorly fitted or top-dose-only effect, or another doubt; inactive = no such curve, though single readings can be large; an effect the other way counts as inactive or inconclusive. Unless noted, % is set by controls: 0 for no effect and ±100 for the full control effect; potency is the fitted concentration of half-maximal effect.

SMILES	FBPA Giardia inh	AmpC detergent	Sm TGR inh	AmpC inh no detg
CCc1ccc(OC(=O)c2sc3ncn(Cc4cccc(F)c4)c(=O)c3c2C)cc1	/	-6%	7%	/
COc1ccc(CCNC(=O)C2CCCN(S(=O)(=O)c3ccc(F)cc3)C2)cc1 (stereo unspecified)	/	-1%	89µM*	15%
CC1(c2nnc(-c3cccc(Cl)c3)o2)CC(c2cccc([N+](=O)[O-])c2)=NO1 (stereo unspecified)	7%	-18%	45µM*	-24%
COc1ccc(NC(=S)Nc2ccc3nsnc3c2)cc1	?	?	40µM*	-21%
CNC(=O)c1c(NC(=O)c2nc3ccccc3s2)sc2c1CCC2	-6%	-11%	45µM*	1%
CCCCN1CC(=O)N2[C@H]3c4cc(Cl)ccc4OC[C@@H]3[C@H](c3ccccc3)[C@]2(C)C1=O	/	1%	-17%	71%
Cc1ccc(CN2C(=O)c3ccccc3C2C(=O)NCc2cccnc2)cc1 (stereo unspecified)	-1%	4%	?	0%
CCC(=O)c1ccc(OCC(=O)c2ccc3c(c2)NC(=O)CO3)cc1	7%	-3%	6%	-25%
CCOc1ccccc1NC1=C(Cl)C(=O)N(c2ccc(OC)cc2)C1=O	1%	-5%	-27%	-29%
Nc1ccc(N2CCCCCC2)cc1	11µM*	-7%	?	-15%
CCCCN(CC)Cc1ccc(CNC(=S)Nc2cccc(F)c2)o1	?	-1%	40µM*	35%
Cc1cc(C)cc(N2CCn3c2nc2c3c(=O)n(Cc3ccc(Cl)cc3)c(=O)n2C)c1	/	-2%	-3%	/
Cc1ccc(CNC(=O)Cn2ccn(-c3ccc(F)cc3)c(=O)c2=O)cc1	/	8%	10%	/
Cc1ccc(C)c(NC(=O)C(OC(=O)c2ccc(NC(=O)CC#N)cc2)c2ccccc2)c1 (stereo unspecified)	/	2%	-4%	-57%
CS(=O)(=O)Nc1ccc(C(=O)Nc2ccccc2-c2ccccc2)cc1	3%	-11%	2%	-21%
Cc1ccc2[nH]c(O)c(N=Nc3ccccc3C)c2c1	-20%	-4%	22µM*	-43%
CCOc1cc(/C=C2\C(=O)N(c3nc(-c4ccc(Br)cc4)cs3)N=C2c2ccccc2)ccc1O	5%	-9%	-17%	16µM*
COc1cc(/C=C2\SC(N)=NC2=O)cc(Cl)c1O	4%	-13%	6%	-12%
Cc1nn(C(=O)c2cccc(F)c2)c(C)c1S(=O)(=O)N1CCOCC1	/	19%	?	/
CN(C)c1ncc2nc(-c3ccc(F)cc3)c(=O)n(-c3ccccc3)c2n1	10%	/	/	/
N#CCn1c(CCl)nc2ccccc2c1=O	-11%	2%	28µM*	-28%
O=C(NCc1cccs1)c1ccc(Cn2c(SCc3ccccc3)nc3cccnc32)cc1	/	15%	1%	/
O=C(CN1CCN(S(=O)(=O)c2ccc(F)cc2)CC1)NCC1(N2CCOCC2)CCCCC1	/	5%	5%	170%
CCOC(=O)N1C(=O)[C@](CC)(c2ccccc2)N1C(=O)OCC	0%	?	2.8µM*	-1%
CC(C)(C)NC(=O)COC(=O)c1ccccc1OCC(=O)Nc1ccc(Br)cc1	-4%	-5%	2%	3%
SMILES	FBPA Giardia inh	AmpC detergent	Sm TGR inh	AmpC inh no detg
COc1cccc(N2C(=O)/C(=C/c3ccc(C)o3)C(=O)NC2=S)c1	-27%	-1%	1.8µM*	-46%
Cc1cccc(-c2nc(CS(=O)CC(=O)NCC3CCCO3)c(C)o2)c1 (stereo unspecified)	-2%	?	28µM*	0%
Cc1ccc(NC(=O)Cn2c(=O)n(CCC(=O)N3CCc4ccccc4C3)c(=O)c3ccccc32)cc1	/	3%	15%	/
CCOC(=O)c1[nH]c(C)c(/C(O)=C2\C(=O)C(=O)N(CCN(C)C)C2c2ccc(C)o2)c1C (stereo unspecified)	-29%	?	28µM*	-8%
CCOC(=O)C(C)n1nc(C)c2sc3ccccc3c2c1=O (stereo unspecified)	0%	0%	40µM*	3%
COc1ccc(C(=O)Cn2c(Cl)nc3c2c(=O)n(C)c(=O)n3C)cc1	2%	-5%	-13%	10%
CCn1ccc2cc(S(=O)(=O)N3CCCN(C(=O)NCCOC)CC3)ccc21	/	14%	?	/
CC(=O)c1ccc(NC(=O)c2ccc([N+](=O)[O-])o2)cc1	-11%	-8%	28µM*	-10%
O=C1NC(=O)N(c2ccccc2)C(=O)/C1=C\c1ccccc1[N+](=O)[O-]	-8%	0%	3.5µM*	-8%
CC1Nc2ccc(Cl)cc2S(=O)(=O)N1 (stereo unspecified)	-1%	/	/	/
Cc1ccc2c(c1)c1c(c(=O)n(Cc3ccccc3)c(=O)n1Cc1ccccc1F)n2C	/	-8%	-1%	/
CCOC(=O)Nc1ccc2c(c1)N(C(=O)N1CCN(C)CC1)c1ccccc1CC2	5%	3%	16%	117%
NS(=O)(=O)c1ccc(-c2ccc(C=NC3CCS(=O)(=O)C3)o2)cc1 (stereo unspecified)	-9%	?	71µM*	-29%
CCOc1cc(CN2CCN(Cc3ccc(C)o3)C(CCO)C2)ccc1OC (stereo unspecified)	-16%	9%	/	7%
Cc1ccc(C)n1-c1ccc(C(=O)O)cc1	-27%	4%	18µM*	-23%
CC(=O)c1cc2c(cc1NS(=O)(=O)c1ccccc1F)OCO2	5%	-2%	-4%	-30%
NC1(C(=O)O)CC(C(=O)O)C1 (stereo unspecified)	5.6µM*!	/	/	/
N#Cc1nc(COc2ccccc2Cl)oc1NCc1cccnc1	8%	1%	7.1µM*	84%
CCOC(=O)C1(Cc2ccccc2C(F)(F)F)CCN(C2CCN(C(C)=O)CC2)CC1	2%	-3%	-6%	70%
CC(C)c1ccc(NCCC(=O)c2cccs2)cc1	-5%	-15%	3.2µM*	-34%
COc1cc(/C=C/CN2CCN(CCC(C)C)C(CCO)C2)ccc1O (stereo unspecified)	0%	4%	13µM*	25%
CN(CC(=O)Nc1ccccc1Br)C(=O)CCc1nc2ccccc2c(=O)[nH]1	/	?	3%	-9%
CCOC(=O)c1c(-c2ccc(C)cc2)csc1NC(=O)/C(C#N)=C/c1ccc(O)c(OC)c1	-12%	-5%	-1%	8.9µM*
O=C(CCl)NCCCN(C(=O)C(Cl)Cl)c1ccc([N+](=O)[O-])cc1	3%	?	28µM*	-9%
Cc1ccc2c(c1)C(N1CCCC1=O)CC(c1ccco1)N2 (stereo unspecified)	?	?	10µM*	-14%
CC(=O)CC(c1ccccc1[N+](=O)[O-])c1c(O)c2ccccc2oc1=O (stereo unspecified)	14%	-4%	10%	16%
COc1ccc(NC(=O)C2CCCCN2S(=O)(=O)c2ccc(F)cc2)cc1 (stereo unspecified)	-17%	12%	6%	3.2µM*
O=C(COC(=O)c1ccc([N+](=O)[O-])o1)NCc1ccc(F)cc1	/	/	/	-18%
Cc1ccc2scc(N3CCc4ccccc4C3)c(=O)c2c1	/	14%	5%	/
CC(C)NC(=O)/C(=C/c1ccco1)c1ccccc1	-3%	-9%	?	-13%

High-throughput results (PubChem BioAssay)
